# Experimental data: PubChem BioAssay AID797 (University of Pittsburgh Molecular Library Screening Center, 2007)
# Among all 200,000 compounds or so, about 110 (0.055%) were called active. This excerpt belongs to a sample that is enriched for actives. A number with no mark means an inactive call. Rule as the data show it: active = inhibition above about 50%; inactive = the rest. Where a SMILES comes first, the peptide text is derived from it. [ ]: non-standard residue; d: D form. ξ: configuration not given here. ξM = CSCCC(N)C(=O)O
# Target: Serine/threonine-protein kinase D1 (Homo sapiens) (UniProt Q15139)
# Sequence (Q15139 whole entry, looked up): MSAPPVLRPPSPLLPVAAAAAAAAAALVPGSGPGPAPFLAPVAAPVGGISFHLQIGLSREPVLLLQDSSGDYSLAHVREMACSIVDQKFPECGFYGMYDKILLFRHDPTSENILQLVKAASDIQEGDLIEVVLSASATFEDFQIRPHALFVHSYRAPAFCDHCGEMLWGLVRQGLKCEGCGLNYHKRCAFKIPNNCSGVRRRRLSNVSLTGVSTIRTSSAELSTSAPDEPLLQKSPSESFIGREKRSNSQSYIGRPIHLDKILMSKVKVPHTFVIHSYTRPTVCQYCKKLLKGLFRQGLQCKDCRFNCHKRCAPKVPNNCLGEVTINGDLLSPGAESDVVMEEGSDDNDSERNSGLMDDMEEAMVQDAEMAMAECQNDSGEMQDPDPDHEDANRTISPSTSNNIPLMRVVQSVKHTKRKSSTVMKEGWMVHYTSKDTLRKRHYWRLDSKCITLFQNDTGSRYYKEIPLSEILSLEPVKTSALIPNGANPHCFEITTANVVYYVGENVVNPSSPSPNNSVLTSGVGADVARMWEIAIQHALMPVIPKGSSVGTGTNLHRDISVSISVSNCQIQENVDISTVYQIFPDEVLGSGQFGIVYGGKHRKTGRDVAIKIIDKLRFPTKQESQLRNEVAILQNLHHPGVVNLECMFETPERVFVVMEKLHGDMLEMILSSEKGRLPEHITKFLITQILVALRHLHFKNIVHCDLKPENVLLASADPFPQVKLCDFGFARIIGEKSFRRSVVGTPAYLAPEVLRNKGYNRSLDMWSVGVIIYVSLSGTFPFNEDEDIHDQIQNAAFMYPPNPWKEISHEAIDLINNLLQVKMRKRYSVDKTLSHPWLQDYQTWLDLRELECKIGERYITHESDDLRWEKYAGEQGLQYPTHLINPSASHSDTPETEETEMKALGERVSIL
# Experiment: protein kinase D1 activity blockers – biochemical, fluorescence polarization (AID 797)
# Settings: PKD1 kinase fluorescence polarization assay; hits give high values; concentration not given here
row,Structure (SMILES),inhibition
1,Cc1ccc(NC(=S)N(CCCN2CCC(C)CC2)Cc2ccco2)cc1,2.06%
2,N#Cc1ccc(-c2nc3cc(C#N)c(C#N)cc3nc2-c2ccccc2)cc1C#N,9.6%
3,CCCCCC(=O)NC(=S)NNC(=O)c1ccc([N+](=O)[O-])cc1,-0.76%
4,O=C(NCCN1CCOCC1)Nc1cccc(Cl)c1,-8.08%
5,COC(=O)CNC(=O)C(CCSC)NC(C)=O (configuration not stated) (Ac-[ξM]-Gly-OMe),9.67%
6,Cc1ccc2nsnc2c1NC(=O)c1ccccc1[N+](=O)[O-],-3.06%
7,Cc1noc(C)c1S(=O)(=O)N1CCCC(C(=O)Nc2nccs2)C1 (configuration not stated),-0.06%
8,O=C(Cc1ccc([N+](=O)[O-])cc1)N/N=C/c1ccco1,-4.83%
9,CC(C)NC(=S)Nc1cccc2cnccc12,-7.44%
10,Cc1cn(C)c(=O)n(C)c1=O,1.43%
11,COC(=O)C1=C(C)N(c2ccc(C)cc2)/C(=C/c2ccc(O)cc2)C1=O,1.38%
12,Cn1c(CCC(=O)Nc2ccccc2F)nnc1SCC(=O)Nc1ccccc1Cl,-1.31%
13,N=C1C(c2nc3ccccc3s2)=C(O)CN1NC(=O)c1ccc([N+](=O)[O-])cc1,-8.3%
14,CCCCN(CC(=O)NC(C)(C)C)C(=O)C(=O)Nc1ccc2c(c1)OCCO2,1.16%
15,O=C(CN1CCN(c2ccc(O)cc2)CC1)Nc1cc(S(=O)(=O)N2CCOCC2)ccc1Cl,1.7%
16,CN(C)/C=C(\C#N)C(=O)c1cccnc1Oc1cccc(F)c1,5.99%
17,CCc1ccc(-c2cc(C(=O)NN3CCN(C)CC3)c3ccccc3n2)cc1,6.48%
18,CC1(C)C(C=C(Cl)Cl)C1C(=O)N(Cc1ccc(Cl)cc1)C1CCS(=O)(=O)C1 (configuration not stated),0.63%
19,Cc1cc(C(=O)CC#N)c(C)n1-c1c(C)n(C)n(-c2ccccc2)c1=O,-2.44%
20,Cc1cccc(NC(=O)c2nnn(-c3cccc(C(F)(F)F)c3)c2N)c1,-0.25%
21,CCCOC(=O)c1ccc(N2C(=O)c3ccccc3C2=O)cc1,1.49%

row,Structure (SMILES),inhibition
1,Cc1ccc(NC(=O)CN2CCC(C(N)=O)CC2)cc1[N+](=O)[O-],5.71%
2,CCCn1c(NC(=O)C23CC4CC(CC(O)(C4)C2)C3)nc2ccccc21,-0.11%
3,C=CCNC(=S)N1CCN(CCN=Cc2c(C)[nH]n(-c3ccc([N+](=O)[O-])cc3)c2=O)CC1,-2.35%
4,CC1=NN(C(=O)CCCc2ccccc2)C(O)(C(F)(F)F)C1 (configuration not stated),-2.79%
5,O=C(CC1NCCc2ccccc21)Nc1cccc(Cl)c1 (configuration not stated),-4.65%
6,COC(=O)c1ccc(OCC(O)CN(CCO)CC(O)Cn2ccc3ccccc32)cc1 (configuration not stated),3.96%
7,COc1cc(OC)c(C2=NOC(C(=O)Nc3c(C)n(C)n(-c4ccccc4)c3=O)C2)cc1Cl (configuration not stated),5.19%
8,NC(=O)c1ncc(C(F)(F)F)cc1Oc1ccc(F)cc1,-8.91%
9,CCOC(=O)c1c(NC(=O)C2CCN(S(=O)(=O)c3ccc(Cl)cc3)CC2)sc2c1CCCC2,8.85%
10,CCC(C)NC(=O)/C=C/c1ccc(S(=O)(=O)NCc2ccco2)cc1 (configuration not stated),7.02%
11,CC(=O)Nc1ccc(NC(=S)NC(=O)/C=C/c2ccccc2)cc1,-7.92%
12,O=C(OC1CCOC1=O)c1cccc(S(=O)(=O)Nc2ccc(F)cc2)c1 (configuration not stated),1.98%
13,CC1(C)CC(=O)C2=C(C1)N=C1SCCC(=O)N1C2c1ccc(C(F)(F)F)cc1 (configuration not stated),-8.04%
14,COc1ccc(OCC(=O)NN2Cc3ccccc3C2=N)cc1,8.39%
15,Cc1cc(N/N=C/c2ccccc2F)c2ccccc2n1,4.69%
16,Cc1onc(C(=O)NCc2ccc(F)cc2)c1[N+](=O)[O-],0.1%
17,Cc1ccc(NC(=O)Nc2nnc(-c3ccncc3)s2)cc1,2.87%
18,CCN(CC)CC1(O)CCN(C(=O)c2ccc(Cl)c(Cl)c2)CC1,6.8%
19,O=C(O)c1cccc(N2C(=O)Nc3ccccc3N2O)c1,7.76%
20,CCOC(=O)Cc1ncccc1C(=O)Nc1ccc(OC(F)(F)F)cc1,-0.72%
21,CCN(CC(=O)Nc1ccccc1OC)C(=O)Cn1cnc2ccccc2c1=O,7.55%

row,Structure (SMILES),inhibition
1,CN(C)CCCNC(=O)/C=C/c1ccc(OCc2c(F)cccc2Cl)cc1,-5.92%
2,CCN1/C(=C\c2ccc3ccccc3[n+]2CC)Sc2cc(C)ccc21,-5.46%
3,CC(C)N1CCC(=NNc2ccc([N+](=O)[O-])cc2S(=O)(=O)N2CCOCC2)CC1,-0.4%
4,Cn1nccc1CNC(=O)c1ccnn1C,-0.52%
5,COc1cccc2cc(/C(C)=N/NC(=O)c3ccco3)oc12,5.6%
6,Cc1onc(C(=O)NN)c1C(=O)N1CCN(C(c2ccccc2)c2ccccc2)CC1,6.23%
7,Cc1ccc2c(c1)N(CC(=O)N(Cc1ccccn1)Cc1ccco1)C(=O)C(C(C)C)O2 (configuration not stated),-5.96%
8,O=C(/C=C/c1ccc2c(c1)OCO2)NCc1cn2cc(Cl)ccc2n1,-5.4%
9,CCOC(=O)c1cnc(SCC(=O)Nc2ccccc2C(=O)OC)nc1N,-2.4%
10,CC1(C)CC(=O)C(N=Nc2ccc(S(=O)(=O)N3CCCCCC3)cc2)=C(O)C1,4.42%
11,O=[N+]([O-])c1ccccc1SNc1ccccn1,-1.62%
12,CCCCn1nc(C(=O)OCC(=O)Nc2sccc2C(N)=O)c2ccccc2c1=O,4.31%
13,Cc1cc(C)cc(C(=O)NC(=S)Nc2ccc3[nH]c(=O)[nH]c3c2)c1,20.7%
14,CCOC(=O)C(CC)/C(C)=N\NC(=O)c1cccc(C)c1 (configuration not stated),-4.87%
15,Cc1c(Br)c([N+](=O)[O-])nn1CC(=O)N1CCN(Cc2ccccc2)CC1,6.58%
16,COc1ccccc1C(=O)NN1C(=O)C2C3C=CC(O3)C2C1=O (configuration not stated),52.7% (active)
17,C/C(=N\OCC(=O)Nc1ccc(Br)cc1)c1cccs1,-6.23%
18,O=C(N/N=C/c1cccc([N+](=O)[O-])c1)C1CC(=O)N(c2ccc(Br)cc2)C1 (configuration not stated),0.4%
19,Cc1ccc(C(=O)CNc2ccc(F)cc2)cc1,-19.1%
20,Cc1cc(/C=C(/C#N)C(=O)Nc2ccc(Cl)cc2)c(C)n1-c1cccnc1,1.34%
21,C=CCn1cc(-c2cccc(C(F)(F)F)c2)cc(C#N)c1=O,7.22%

row,Structure (SMILES),inhibition
1,O=C(CSc1ccc(-c2cccs2)nn1)Nc1ccccc1F,2.17%
2,Cc1scc(C(=O)NNC(=S)NCc2ccccc2)c1C,-7.68%
3,O=C(NC1CCCCC1)C1CC(=O)N(CCc2ccccc2)C1 (configuration not stated),-8.12%
4,Cc1ccc(NC(=O)C(=O)NCC2CCN(C(=O)c3cccc([N+](=O)[O-])c3)CC2)cc1,4.77%
5,CN1CCN(C(c2cc3cc4c(cc3[nH]c2=O)OCCO4)c2nnnn2C2CCCC2)CC1 (configuration not stated),-0.35%
6,CC1CCN(c2ccc(C(=O)NCc3ccc4c(c3)OCO4)cc2[N+](=O)[O-])CC1,0.75%
7,Cc1nc(-c2ccc(Cl)cc2)sc1C(=O)CBr,2.56%
8,CCC1CO/C(=C(\C(=C(Cl)Cl)N2CCOCC2)[N+](=O)[O-])N1 (configuration not stated),-0.65%
9,O=C1/C(=C/c2cccs2)CCC1C1CCCC1 (configuration not stated),-1.44%
10,CCOc1ccc(-n2c(SCC(=O)NC3CCS(=O)(=O)C3)nnc2-c2cccnc2)cc1 (configuration not stated),0.66%
11,Oc1ccc2ccc3cccc[n+]3c2c1,-0.84%
12,O=C1CN(C(=O)COC(=O)c2cnc(Cl)c(Cl)c2)c2ccccc2N1,1.7%
13,Cc1c(C(=O)NCCN2C(=O)S/C(=C\c3cccs3)C2=O)cccc1[N+](=O)[O-],8.76%
14,O=C(NN1C(=O)C2C3C=CC(O3)C2C1=O)c1ccccc1 (configuration not stated),-7.27%
15,O=C(Nc1cccnc1)c1ccc(Cl)cc1[N+](=O)[O-],-1.12%
16,COc1cccc(NC(=O)C(Sc2nnnn2C)c2ccccc2)c1 (configuration not stated),9.09%
17,CCCCSc1nc2ccccc2[nH]1,-6.36%
18,O=C(CSc1ccc(-c2ccc(F)cc2)nn1)Nc1ccc2c(c1)OCCO2,-0.29%
19,Cc1ccc(-c2nnc(SCC(=O)N/N=C/c3cccs3)n2-c2ccc(C)cc2)cc1,-3.67%
